# Inconclusive results are not listed. Where a call stands in place of a potency, no number is given. Calls of active or inactive are those of the source. The call rests on the fitted dose curve; in most records, active means well fitted cell-killing curve with a large enough effect in the repeat runs; inconclusive means weak or mixed curves, or effect the other way; inactive means no such curve, though single readings can be large or run the other way.
# Assay: qHTS assay to identify small molecule agonists of the farnesoid-X-receptor (FXR) signaling pathway - cell viability counter screen (AID 743218); further: nearly all actives have a fitted effect of over 45% in size
# Details: FXR-bla HEK293T viability, CellTiter-Glo luminescence, 16 h; series mostly up to 62.6 µM
# From the text: U.S. Tox21 Program National Center for Advancing Translational Sciences [NCATS] NIH Chemical Genomics Center [NCGC] U.S. Environmental Protection Agency [EPA] National Institutes of Environmental Health Sciences [NIEHS] National Toxicology Program [NTP] U.S. Food and Drug Administration [FDA] Tox21 Assay Overview: The farnesoid-X-receptor (FXR), a nuclear hormone receptor, is highly expressed in liver, intestine, kidney and adrenal cortex. Natural ligands of FXR are the bile acids (Cholic acid, Chenodeoxy cholic acid etc). FXR is an important regulator of diverse metabolic pathways, including the bile acid homeostasis, lipid and glucose metabolisms. FXR regulates the expression of target genes by binding either as a monomer or as a heterodimer with the retinoid X receptor (RXR). Numerous studies have reported that FXR exerts protective function during cholestasis, diabetes, liver regeneration, and cancer. To identify compounds that activate FXR signaling, GeneBLAzer FXR-UAS-bla HEK 293T cell line (Invitrogen, Carlsbad, CA) containing a beta-lactamase reporter gene under the control of a UAS response element was used to screen the Tox21 10K compound library. The cytotoxicity of the Tox21 compound library against the FXR-bla cell line was tested in parallel by measuring the cell viability using CellTiter-Glo assay in the same wells.
# Tox21 Assay Protocol Summary: FXR-bla cells were dispensed at 5000 cells/5uL/well in 1536-well black wall/clear bottom plates using a Multidrop Combi (Thermo Fisher Scientific, Waltham, MA) dispenser. After the assay plates were incubated at 37 C and 5% CO2 for 5 h, 23 nL of compounds dissolved in DMSO, positive controls or DMSO only was transferred to the assay plate by a Pintool station (Kalypsys, San Diego, CA). The assay plates were incubated at 37C for 16 h. After 1 uL of LiveBLAzerTM B/G FRET substrate was added using a Bioraptr Flying Reagent Dispenser (FRD) workstation (Beckman Coulter, Indianapolis, IN), the plates were incubated at room temperature for 2 h, and fluorescence intensity was measured by an Envision plate reader (PerkinElmer, Shelton, CT). For cell viability readout that measures cytotoxicity, 4uL/well of CellTiter-Glo reagent was added into the assay plates using a Bioraptr FRD. After 30 min incubation at room temperature, the luminescence intensity in the plates was measured using a ViewLux plate reader (PerkinElmer).
# Potency means the concentration at half of the fitted maximal effect.
row,SMILES,Potency
1,COc1ccc(C=O)cc1OC,inactive
2,C[N+](C)(C)C,inactive
3,CC(C)(O)C#N,inactive
4,c1ccc(C2CO2)cc1 (stereo not given),inactive
5,Cc1cc(Cl)ccc1N=CN(C)C,inactive
6,CCOP(=S)(OCC)OP(=S)(OCC)OCC,inactive
7,Cc1cccc(N=Nc2ccc(N(C)C)cc2)c1,inactive
8,CCOS(=O)(=O)OCC,inactive
9,O=C1Nc2ccc(Cl)cc2C(c2ccccc2)=NC1O (stereo not given),inactive
10,COc1ccc(CO)cc1,inactive
11,O=[N+]([O-])c1ccc(Cl)c([N+](=O)[O-])c1,54.9 µM (active)
12,Clc1cccc(Cl)c1,inactive
13,c1ccc2c(c1)Nc1ccccc1S2,inactive
14,[Cl-].[Cl-].[Cl-].[Fe+3],inactive
15,C[C@]12CCC(=O)C=C1CC[C@@H]1[C@@H]2CC[C@@]2(C)[C@H]1CC[C@]2(C)O,inactive
16,Nc1ncn[nH]1,inactive
17,CC(C)Nc1nc(Cl)nc(NC(C)C)n1,inactive
18,Cc1ccc(N=CN(C)C=Nc2ccc(C)cc2C)c(C)c1,inactive
19,CC(C)CON=O,inactive
20,C[C@]12CC[C@H]3[C@@H](CCC4=CC(=O)CC[C@@H]43)[C@@H]1CC[C@@H]2O,inactive

row,SMILES,Potency
1,CCCCOCCOC(C)=O,inactive
2,CCN(CC)C(=O)C(C)Oc1cccc2ccccc12 (stereo not given),inactive
3,O=P(OCCCl)(OCCCl)OCCCl,inactive
4,Clc1ccc(C(Cl)(Cl)Cl)cc1,inactive
5,O=C(O)c1nn(Cc2ccc(Cl)cc2Cl)c2ccccc12,inactive
6,CCCCC(C#N)(Cn1cncn1)c1ccc(Cl)cc1 (stereo not given),inactive
7,CN(C)c1nc(=O)n(C2CCCCC2)c(=O)n1C,inactive
8,Nc1ccc2ccccc2c1,inactive
9,ClCc1ccccn1,inactive
10,CNC(=S)S,inactive
11,COP(=S)(OC)SCn1nnc2ccccc2c1=O,inactive
12,Nc1ccc([N+](=O)[O-])cc1N,inactive
13,ClC(Cl)=C(Cl)C(Cl)=C(Cl)Cl,inactive
14,CCOP(=O)(OCC)OCC,inactive
15,O=NN1CCOCC1,inactive
16,CC[n+]1c(-c2ccccc2)c2cc(N)ccc2c2ccc(N)cc21,0.614 µM (active)
17,Clc1cccc(C(Cl)(Cl)Cl)n1,inactive
18,CSc1nc(NC(C)C)nc(NC(C)C)n1,inactive
19,CC(C)COC(=O)c1ccccc1C(=O)OCC(C)C,inactive
20,CC1=C(C(=O)Nc2ccccc2)SCCO1,inactive

# — PubChem BioAssay (Tox21)
